Results filed as inconclusive are left out. The source made the active and inactive calls. How the source made its calls, unless noted: active means hit-call score of the fitted dose curve at least 0.9, where 1 is the maximum; inconclusive means response in the unintended direction; inactive means score below 0.9.
How the values were obtained:
[1] = molecular target: Cellular tumor antigen p53 (Homo sapiens) (UniProt P04637); assay: TOX21_p53_BLA_p2_ratio: Tox21 HCT-116 p53 Agonism Beta-lactamase Assay, Ratio, Phase 2 (AID 2283592)
Cellular tumor antigen p53 (Homo sapiens), sequence (P04637 whole entry, looked up): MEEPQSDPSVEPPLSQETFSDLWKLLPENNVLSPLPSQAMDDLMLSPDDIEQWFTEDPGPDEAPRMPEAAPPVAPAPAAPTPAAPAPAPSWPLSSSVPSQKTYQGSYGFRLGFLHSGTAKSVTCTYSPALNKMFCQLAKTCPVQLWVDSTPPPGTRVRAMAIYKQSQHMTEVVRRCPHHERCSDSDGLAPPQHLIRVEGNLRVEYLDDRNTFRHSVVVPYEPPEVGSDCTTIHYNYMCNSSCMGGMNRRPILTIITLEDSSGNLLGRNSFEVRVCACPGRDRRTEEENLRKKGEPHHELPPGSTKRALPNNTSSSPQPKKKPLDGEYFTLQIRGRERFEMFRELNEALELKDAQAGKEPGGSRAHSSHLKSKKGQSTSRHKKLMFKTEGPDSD
Outline: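 HCT116 cells carrying a p53-responsive beta-lactamase reporter were plated, incubated 5 h at 37C, then dosed with compounds in DMSO (217-fold dilution) for 16 h. CCF4-AM substrate was added for 2 h at room temperature; the 460/530 nm emission ratio gave gain-of-signal activity relative to DMSO.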

[2] = molecular target: Cellular tumor antigen p53 (Homo sapiens) (UniProt P04637); assay: TOX21_p53_BLA_p3_ratio: Tox21 HCT-116 p53 Agonism Beta-lactamase Assay, Ratio, Phase 3 (AID 2283596)
Outline: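 HCT116 p53-bla cells (4000/well) given compound in DMSO (217-fold dilution) after 5 h, incubated 16 h at 37C. CCF4-AM substrate 2 h at room temperature; 460/530 nm emission ratio, gain fitted against DMSO.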

[3] = molecular target: Cellular tumor antigen p53 (Homo sapiens) (UniProt P04637); assay: TOX21_p53_BLA_p5_ratio: Tox21 HCT-116 p53 Agonism Beta-lactamase Assay, Ratio, Phase 5 (AID 2283599)
Outline: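 HCT-116 p53-bla cells (4000/well) plated 5 h, dosed with compound (217-fold DMSO dilution) for 16 h at 37 C; CCF4-AM substrate 2 h at room temperature. Activity is the 460/530 nm emission ratio (405 nm excitation), fitted in gain-of-signal direction versus DMSO.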

[4] = TOX21_p53_BLA_p5_viability: Viability Assessment in the Tox21 HCT-116 p53 Agonism Beta-lactamase Assay, Phase 5 (AID 2283600)
Outline: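 Cells were plated at 4000/well, rested 5 h at 37C, then given compounds in DMSO (217-fold dilution) for 16 h at 37C, 5% CO2. Following the CCF4-AM beta-lactamase read, CellTiter-Glo was added and luminescence was read after 30 min at room temperature.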

[5] = molecular target: Cellular tumor antigen p53 (Homo sapiens) (UniProt P04637); assay: TOX21_p53_BLA_p4_ratio: Tox21 HCT-116 p53 Agonism Beta-lactamase Assay, Ratio, Phase 4 (AID 2283601)
Outline: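 HCT-116 p53 beta-lactamase reporter cells (4000/well) preincubated 5 h, then compound (217-fold dilution of DMSO stock) for 16 h at 37C. CCF4-AM substrate added 2 h at room temperature; 460/530 nm emission ratio fitted upward versus DMSO.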

[6] = CCTE_Shafer_MEA_dev_firing_rate_mean: CCTE's Neural Network Formation Assay for Mean Firing Rate, Shafer Lab (AID 2284031; active means hit-call score of the fitted dose curve at least 0.9, where 1 is the maximum; inactive means score below 0.9)
Outline: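 Developing rat cortical networks on MEA plates undergo 12-day compound exposure. Firing frequency, averaged across active electrodes, is integrated as area under the curve over four recording days, referenced to DMSO.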

[7] = CCTE_Shafer_MEA_dev_per_burst_spike_percent: CCTE's Neural Network Formation Assay for Percent of Spikes in a Burst, Shafer Lab (AID 2284032; active means hit-call score of the fitted dose curve at least 0.9, where 1 is the maximum; inactive means score below 0.9;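 further: fitted as a decrease in burst spike percentage below DMSO baseline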)
Outline: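 Rat primary cortical neurons on 16-electrode MEA wells, dosed from plating day 0 for 12 days with renewal on DIV 5 and 9; spikes-in-bursts percentage averaged over bursting electrodes, collapsed as AUC across days 5, 7, 9, 12; loss direction versus DMSO.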

[8] = CCTE_Shafer_MEA_dev_active_electrodes_number: CCTE's Neural Network Formation Assay for Number of Active Electrodes, Shafer Lab (AID 2284040);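 further: potency for loss of active electrodes versus DMSO so lower counts are hits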
Outline: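 Rat cortical primary cultures, 1.5 x 10^5 cells/well, PEI-coated MEA, laminin drop. Continuous exposure DIV 0–12; full media/compound change DIV 5, 9. Readout: electrodes with mean firing ≥5 spikes/min; AUC across days; loss vs DMSO.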

[9] = CCTE_Shafer_MEA_dev_burst_rate: CCTE's Neural Network Formation Assay for Burst Rate, Shafer Lab (AID 2284042; active means hit-call score of the fitted dose curve at least 0.9, where 1 is the maximum; inactive means score below 0.9)
Outline: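 Primary rat cortical neurons on PEI-coated 48-well MEA plates (laminin added with cells at plating) (16 electrodes/well), exposed from plating to day 12, dosing renewed at DIV 5 and 9. Burst rate averaged over active electrodes, recorded DIV 5, 7, 9, 12, summarized as AUC; loss versus DMSO.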

[10] = CCTE_Shafer_MEA_dev_bursting_electrodes_number: CCTE's Neural Network Formation Assay for Number of Bursting Electrodes, Shafer Lab (AID 2284043);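 further: potency is for loss of bursting electrodes relative to DMSO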
Outline: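 Primary rat cortical neurons plated on 16-electrode MEA wells, exposed from day 0 with compound renewed at DIV 5 and 9. Electrodes bursting ≥1 burst per 2 min counted on days 5, 7, 9 and 12; trapezoidal AUC across days, fitted for loss versus DMSO.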

[11] = CCTE_Shafer_MEA_dev_per_burst_interspike_interval: CCTE's Neural Network Formation Assay for Burst Interspike Interval, Shafer Lab (AID 2284044; active means hit-call score of the fitted dose curve at least 0.9, where 1 is the maximum; inactive means score below 0.9;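 further: mean spike spacing inside bursts as AUC over recordings on days 5 7 9 12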)
Outline: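 Rat cortical primary cultures, 16 electrodes/well; compound from plating, renewed with full media change DIV 5 and 9. Spikes via adaptive detector; per-burst ISI well-mean over active bursting electrodes; AUC of DIV 5/7/9/12 recordings; loss-direction fit vs DMSO.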

[12] = CCTE_Shafer_MEA_dev_interburst_interval_mean: CCTE's Neural Network Formation Assay for Mean Interburst Interval, Shafer Lab (AID 2284046; active means hit-call score of the fitted dose curve at least 0.9, where 1 is the maximum; inactive means score below 0.9;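 further: well-mean interburst interval of bursting electrodes as AUC over four recording days; curve fitted for decrease in interburst interval relative to DMSO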)
Outline: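 Recordings on days 5, 7, 9 and 12 give well-mean interburst interval across actively bursting electrodes, summarized as area under the curve. Cultures: rat cortical neurons, continuous exposure from day 0, compound renewed at feeds; decrease analyzed versus DMSO.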

[13] = CCTE_Shafer_MEA_dev_network_spike_number: CCTE's Neural Network Formation Assay for Number of Network Spikes, Shafer Lab (AID 2284048; active means hit-call score of the fitted dose curve at least 0.9, where 1 is the maximum; inactive means score below 0.9)
Outline: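 Primary rat cortical neurons on PEI/laminin 48-well MEA plates, dosed from plating day 0 for 12 days, renewed at DIV 5 and 9. Network spike counts recorded DIV 5, 7, 9, 12, collapsed as trapezoidal AUC; DMSO baseline.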

[14] = CCTE_Shafer_MEA_dev_network_spike_peak: CCTE's Neural Network Formation Assay for Mean Number of Electrodes in Network Spike, Shafer Lab (AID 2284049; active means hit-call score of the fitted dose curve at least 0.9, where 1 is the maximum; inactive means score below 0.9)
Outline: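 Network-spike peak electrode count from recordings on days 5, 7, 9 and 12 was combined as trapezoidal area under the curve. Rat cortical cultures were treated continuously from plating, with compound renewed at each feed (DIV 5, 9); fits versus DMSO.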

[15] = CCTE_Shafer_MEA_dev_spike_duration_mean: CCTE's Neural Network Formation Assay for Mean Spike Duration, Shafer Lab (AID 2284051; active means hit-call score of the fitted dose curve at least 0.9, where 1 is the maximum; inactive means score below 0.9;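 further: mean network spike duration pooled as area under curve over DIV 5 to 12 recordings; potency for a decrease in mean network spike duration versus DMSO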)
Outline: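 Primary rat cortical neurons on 16-electrode MEA wells (PEI-coated, laminin in plating drop), exposed from plating through DIV 12 with compound renewed at DIV 5 and 9. Mean network-spike duration recorded DIV 5, 7, 9, 12; trapezoidal AUC across days, DMSO baseline.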

[16] = CCTE_Shafer_MEA_dev_network_spike_duration_std: CCTE's Neural Network Formation Assay for Standard Deviation of Network Spike Duration, Shafer Lab (AID 2284052; active means hit-call score of the fitted dose curve at least 0.9, where 1 is the maximum; inactive means score below 0.9;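 further: area under curve of spike duration SD across recording days 5 to 12; hits are decreases in network spike duration SD versus DMSO vehicle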)
Outline: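 Primary rat cortical neurons on PEI-coated 16-electrode MEA wells, exposed from plating day 0 through day 12 with compound renewed at DIV 5 and 9. Network spike duration SD recorded on days 5, 7, 9, 12, collapsed as trapezoidal AUC; loss-of-signal fit versus DMSO.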

[17] = CCTE_Shafer_MEA_dev_per_network_spike_spike_number_mean: CCTE's Neural Network Formation Assay for Mean Number of Spikes in a Network Spike, Shafer Lab (AID 2284053; active means hit-call score of the fitted dose curve at least 0.9, where 1 is the maximum; inactive means score below 0.9)
Outline: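 Primary rat cortical neurons on 48-well, 16-electrode MEA plates were exposed from plating to DIV 12, with dosing renewed on DIV 5 and 9. Spikes per network spike (0.05 s peak window) were recorded on DIV 5, 7, 9 and 12 and collapsed as trapezoidal AUC versus DMSO.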

[18] = CCTE_Shafer_MEA_dev_LDH: CCTE's Lactate Dehydrogenase Assay for Cytotoxicity in the Neural Network Formation Assay, Shafer Lab (AID 2284068);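 further: exposure for twelve days from plating with re-dosing on DIV 5 and 9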
Outline: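 Primary rat cortical neurons were plated on PEI/laminin MEA plates and exposed from day 0 for twelve days, with compound renewed at DIV 5 and 9. Cytotoxicity was determined by spectrophotometric LDH assay relative to DMSO.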

[19] = CCTE_Shafer_MEA_dev_AB: CCTE's Alamar Blue Assay for Cytotoxicity in the Neural Network Formation Assay, Shafer Lab (AID 2284083);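 further: twelve days of exposure from plating with re-dosing on DIV 5 and 9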
Outline: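 Primary rat cortical neurons on PEI-coated 48-well MEA plates, 1.5 x 10^5 cells/well in laminin drop; compound exposure from day 0 of plating for twelve days, renewed at medium changes on DIV 5 and 9. Viability read as resazurin reduction by fluorescence, relative to DMSO.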

[20] = CCTE_Shafer_MEA_dev_mutual_information_norm: CCTE's Neural Network Formation Assay for Mutual Information Normalization, Shafer Lab (AID 2284091; active means hit-call score of the fitted dose curve at least 0.9, where 1 is the maximum; inactive means score below 0.9)
Outline: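 Primary rat cortical neurons on PEI-coated 48-well MEA plates, 1.5 x 10^5 cells/well, exposed from day 0 through day 12 with re-dosing at DIV 5 and 9. Mutual information between electrodes recorded days 5, 7, 9, 12; trapezoidal AUC, loss-of-signal fit versus DMSO.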

[21] = CCTE_Shafer_MEA_dev_correlation_coefficient_mean: CCTE's Neural Network Formation Assay for Mean Correlation Coefficient, Shafer Lab (AID 2284093; active means hit-call score of the fitted dose curve at least 0.9, where 1 is the maximum; inactive means score below 0.9)
Outline: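 Spontaneous activity recorded on days 5, 7, 9 and 12 post-plating; pairwise spike correlations are averaged across active electrodes and collapsed to an area-under-curve. Rat cortical cultures are dosed from plating through 12 days, with compound renewed at media changes.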

[22] = CCTE_Mundy_HCI_Cortical_Synap_Neur_Matur_NeuriteSpotCountPerNeuriteLength: CCTE's Synaptogenesis and Neurite Maturation Assay in rat cortical cells for Neurite Spot Count per Neurite Length, Mundy Lab (AID 2284210; active means hit-call score of the fitted dose curve at least 0.9, where 1 is the maximum; inactive means score below 0.9)
Outline: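 Rat primary cortical cultures, AraC added at DIV 5 to suppress glia; chemical exposure from DIV 7 to DIV 12. Fixed cells stained for MAP2 and synaptophysin plus Hoechst; synaptophysin puncta per neurite length quantified by high-content imaging, relative to DMSO.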

[23] = CCTE_Mundy_HCI_Cortical_NOG_NeuriteLength: CCTE's Neurite Outgrowth Assay in rat cortical cells for Neurite Length, Mundy Lab (AID 2284213; active means hit-call score of the fitted dose curve at least 0.9, where 1 is the maximum; inactive means score below 0.9)
Outline: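 Neurite length was read by high-content imaging of βIII-tubulin-labelled neurites in rat primary cortical cultures. Activity was fitted relative to DMSO.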

[24] = CCTE_Mundy_HCI_Cortical_Synap_Neur_Matur_NeuriteLength: CCTE's Synaptogenesis and Neurite Maturation Assay in rat cortical cells for Neurite Length, Mundy Lab (AID 2284214; active means hit-call score of the fitted dose curve at least 0.9, where 1 is the maximum; inactive means score below 0.9)
Outline: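 Neurite length in rat primary cortical cultures is imaged after MAP2, synaptophysin and Hoechst staining. Dosing starts DIV 7, ending DIV 12; DMSO serves as negative control and baseline.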

[25] = CCTE_Mundy_HCI_Cortical_Synap_Neur_Matur_NeuriteSpotCountPerNeuron: CCTE's Synaptogenesis and Neurite Maturation Assay in rat cortical cells for Neurite Spot Count per Neuron Count, Mundy Lab (AID 2284215; active means hit-call score of the fitted dose curve at least 0.9, where 1 is the maximum; inactive means score below 0.9)
Outline: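 Rat primary cortical cells received AraC at DIV 5, then chemicals with a media change at DIV 7, and were fixed at DIV 12. Synaptophysin puncta on MAP2-stained neurites per neuron were counted by high-content imaging, fitted relative to DMSO.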

[26] = CCTE_Mundy_HCI_Cortical_Synap_Neur_Matur_SynapseCount: CCTE's Synaptogenesis and Neurite Maturation Assay in rat cortical cells for Synapse Count, Mundy Lab (AID 2284218; active means hit-call score of the fitted dose curve at least 0.9, where 1 is the maximum; inactive means score below 0.9)
Outline: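 Synapse count per neuron is measured in rat cortical neurons exposed to chemicals between DIV 7 and DIV 12, with glial growth arrested by AraC at DIV 5. Synaptophysin and MAP2 staining is imaged automatically; activity is fitted relative to DMSO.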

[27] = CCTE_Mundy_HCI_hN2_NOG_NeuriteCount: CCTE's Neurite Outgrowth Assay in human hN2 cells for Neurite Count, Mundy Lab (AID 2284219)
Outline: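 In this morphology assay, hNP1-derived neurons received test chemical 2 h post-plating and were fixed two days later in warm paraformaldehyde/sucrose containing Hoechst 33342. Neurites, labelled by rabbit anti-βIII-tubulin (1:800) and Alexa Fluor-488 (1:500), were counted automatically.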

[28] = CCTE_Mundy_HCI_hN2_NOG_NeuriteLength: CCTE's Neurite Outgrowth Assay in human hN2 cells for Neurite Length, Mundy Lab (AID 2284220)
Outline: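 Read-out is neurite length from high-content imaging of βIII-tubulin/Alexa Fluor-488-labelled neurons, referenced to DMSO controls.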

[29] = CCTE_Mundy_HCI_hN2_NOG_NeuronCount: CCTE's Neurite Outgrowth Assay in human hN2 cells for Neuron Count, Mundy Lab (AID 2284221)
Outline: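 Read-out is the number of betaIII-tubulin-positive neurons imaged by automated high-content analysis, with DMSO as negative control.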

[30] = CCTE_Mundy_HCI_Cortical_Synap_Neur_Matur_CellBodySpotCount: CCTE's Synaptogenesis and Neurite Maturation Assay in rat cortical cells for Cell Body Spot Count, Mundy Lab (AID 2284223; active means hit-call score of the fitted dose curve at least 0.9, where 1 is the maximum; inactive means score below 0.9)
Outline: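 Rat primary cortical cultures received AraC at DIV 5 to arrest glia, were dosed with chemical at DIV 7 with media change, and were fixed at DIV 12 (288.33 h). Synaptophysin puncta on MAP2-positive cell bodies per neuron were counted by high-content imaging versus DMSO.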

[31] = CCTE_Mundy_HCI_Cortical_NOG_NeuronCount: CCTE's Neurite Outgrowth Assay in rat cortical cells for Neuron Count, Mundy Lab (AID 2284236);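 further: neurons counted by imaging betaIII-tubulin and Hoechst stained cortical cells; cells exposed to compound for about 48 hours before fixation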
Outline: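 Read-out: neuron number by high-content imaging of betaIII-tubulin (Alexa Fluor-488) and Hoechst-labelled rat primary cortical cells.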

[32] = CCTE_Mundy_HCI_hNP1_Casp3_7: CCTE's Caspase-Glo 3/7 Assay in human neuroprogenitor cells for Apoptosis, Mundy Lab (AID 2284240; active means hit-call score of the fitted dose curve at least 0.9, where 1 is the maximum; inactive means score below 0.9)
Outline: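 Luminescent caspase-3/7 readout, 26.5 h post-dose, in human neural progenitor cells from WA09 embryonic stem cells. Cells grew 40–44 h at 37 °C, 5% CO2 before chemical addition. Activity analysed as signal increase over DMSO baseline.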

Compound: CN1C(=O)CN=C(c2ccccc2)c2cc(Cl)ccc21
- outcome [1]: inactive
- outcome [2]: inactive
- outcome [3]: inactive
- outcome [4]: inactive
- outcome [5]: inactive
- outcome [6]: inactive
- AC50 [7]: 3.62 µM (active)
- AC50 [8]: 15 µM (active)
- outcome [9]: inactive
- AC50 [10]: 4.58 µM (active)
- outcome [11]: inactive
- outcome [12]: inactive
- outcome [13]: inactive
- outcome [14]: inactive
- AC50 [15]: 3.06 µM (active)
- outcome [16]: inactive
- outcome [17]: inactive
- outcome [18]: inactive
- outcome [19]: inactive
- outcome [20]: inactive
- outcome [21]: inactive
- outcome [22]: inactive
- outcome [23]: inactive
- outcome [24]: inactive
- outcome [25]: inactive
- outcome [26]: inactive
- outcome [27]: inactive
- outcome [28]: inactive
- outcome [29]: inactive
- outcome [30]: inactive
- outcome [31]: inactive
- AC50 [32]: 23 µM (active)

Compound: CCC(Cl)[N+](=O)[O-] (stereo not drawn)
- outcome [1]: inactive
- outcome [2]: inactive
- outcome [3]: inactive
- outcome [4]: inactive
- outcome [5]: inactive

Compound: CCCCCCCCCBr
- outcome [1]: inactive
- outcome [2]: inactive
- outcome [4]: inactive
- outcome [5]: inactive

Compound: CC(=O)OO
- outcome [1]: inactive
- outcome [2]: inactive
- outcome [3]: inactive
- outcome [5]: inactive

Compound: CCCC[N+]1(C)CCCC1
- outcome [1]: inactive
- outcome [2]: inactive
- outcome [3]: inactive
- outcome [5]: inactive

Compound: CC(C)(Cl)[N+](=O)[O-]
- outcome [1]: inactive
- outcome [2]: inactive
- outcome [4]: inactive
- outcome [5]: inactive
